A selection: hits, their analogues and other compounds. The true share with any hit is near 3.5%.
MITF primary – MITF inhibitors, primary screen, biochemical, AlphaScreen, human. Microphthalmia-associated transcription factor (Homo sapiens), O75030. inhibition, % at 2.6 µM. 650,000 tested, 0.91% active. AlphaScreen MITF homodimerization, bead proximity signal; in the data active means inhibition above about 50%;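 further: 0% = vehicle wells with protein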
TEAD-YAP block – TEAD-YAP interaction inhibition, primary screen, TEAD-YAP interaction inhibitor project, luminescence, HEK-TIYL cells. TEAD-Gal4/YAP UAS-luciferase luminescence. inhibition, % at 9.12 µM. 640,000 tested, 1.4% active. AID 1259422, 2018; in the data active means inhibition above about 32%;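 further: 0% = median of test compound wells and 100% = reference inhibitor wells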
FBW7 act – FBW7 E3 ligase activators, primary screen, biochemical, AlphaScreen, human; normalized activity (activation), % at 26.1 µM; F-box/WD repeat-containing protein 7 (Homo sapiens), Q969H0; AlphaScreen FBW7–phospho-cyclin E peptide binding, activator screen; 650,000 tested, 0.13% active; in the data active means normalized activity above about 1.9%;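 further: purified mutant Fbw7 with reduced substrate affinity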
GPR151 activ – activators of human GPR151, primary screen, cell-based, PathHunter beta-arrestin, luminescence; G-protein coupled receptor 151 (Homo sapiens), Q8TDV0; PathHunter beta-arrestin GPR151 cells; activation, % at 11.2 µM; 650,000 tested, 1% active; AID 1508602, 2020; in the data active means activation above about 4.9%;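 further: 0% = median of compound wells and 100% = cells with positive control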
Target sequence (Q8TDV0 whole entry, looked up): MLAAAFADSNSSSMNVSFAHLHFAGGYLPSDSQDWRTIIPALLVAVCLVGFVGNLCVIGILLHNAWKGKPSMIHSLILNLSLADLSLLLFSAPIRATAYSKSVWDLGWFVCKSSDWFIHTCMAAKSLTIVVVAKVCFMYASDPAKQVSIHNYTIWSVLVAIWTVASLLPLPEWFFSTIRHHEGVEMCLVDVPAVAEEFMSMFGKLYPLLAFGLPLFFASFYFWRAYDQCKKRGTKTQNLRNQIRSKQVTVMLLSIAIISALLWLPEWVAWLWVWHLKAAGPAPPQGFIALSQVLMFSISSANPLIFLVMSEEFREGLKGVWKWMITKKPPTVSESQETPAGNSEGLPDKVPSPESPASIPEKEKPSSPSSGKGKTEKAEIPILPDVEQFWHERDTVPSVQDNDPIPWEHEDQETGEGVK
GPR151 conf act – GPR151 activators, triplicate retest, confirmation, cell-based, PathHunter beta-arrestin, luminescence; activation, % at 11.2 µM; AID 1508609, 2020; shares compounds with GPR151 activ; 6,700 tested, under 10 active; GPR151 PathHunter beta-arrestin cells, 90 min; % of EA-reagent control over plate median;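 active means mean percent activation across replicates above the confirmation screen cutoff of 4.91%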
GPR119 ag – GPR119 activators in beta-arrestin cells, counter-screen for GPR151 activator project, cell-based, PathHunter beta-arrestin, luminescence, triplicate; shares compounds with GPR151 activ; 90 min; 0 = compound-well median, 100 = enzyme-acceptor control; activation, % at 11.2 µM; 6,700 tested, 0.3% active;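 active means mean percent activation in the counterscreen above 29.09%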;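 further: counterscreen on off-target GPR119 to flag nonselective hits from the GPR151 activator screen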
* hit, by the source's call.

CCCNC(=O)C(=O)Nc1ccccc1CC was read as MITF primary -3, TEAD-YAP block -3, FBW7 act 0, GPR151 activ 6.7*, GPR151 conf act 0 and GPR119 ag -6.
For CCOC(=O)c1c(NC(=O)CSc2nnc(CNC(=O)c3ccc([N+](=O)[O-])cc3)n2C)sc2c1CCCCC2 the results were MITF primary -10, TEAD-YAP block -7, FBW7 act 0 and GPR151 activ -2.
Screening N#Cc1ccccc1Nc1cc(NC(=O)Cc2ccc(F)cc2)ncc1C(F)(F)F returned MITF primary 17, TEAD-YAP block 20, FBW7 act 0 and GPR151 activ 0.
For O=C(CSc1nc2ccccc2c(=O)n1CC1CCC(C(=O)NCc2ccccc2)CC1)c1ccc(Cl)cc1 (stereo not drawn) the results were MITF primary 2, TEAD-YAP block 4, FBW7 act 0 and GPR151 activ 0.
Screening CCOCc1cc(CN2CCN(CC3CCCCC3)C(CCO)C2)ccc1OC (stereo not drawn) returned MITF primary -7, TEAD-YAP block 0, FBW7 act 0 and GPR151 activ -1.
For CCC1Oc2ccc(C)cc2N(CC(=O)Nc2ccc(F)cc2)C1=O (stereo not drawn) the results were MITF primary 14, TEAD-YAP block 13, FBW7 act 0 and GPR151 activ 0.
COc1ccc(CCNC(=O)c2ccccc2N(C)S(C)(=O)=O)cc1 was read as MITF primary -15, TEAD-YAP block -6, FBW7 act 0 and GPR151 activ -2.
For CC(=O)C1=C(O)C(=O)N(CCN2CCOCC2)C1c1cccc([N+](=O)[O-])c1 (stereo not drawn) the results were MITF primary -2, TEAD-YAP block 1, FBW7 act 0 and GPR151 activ 1.
Screening O=C(N/N=C/c1ccccc1F)c1cccnc1 returned MITF primary 13, TEAD-YAP block -3, FBW7 act 0, GPR151 activ 7.1*, GPR151 conf act -1 and GPR119 ag -6.
`O=C(CN(C(=O)CCC(=O)Nc1nccs1)c1cccc(F)c1)NCC1CCCO1` (stereo not drawn) gave MITF primary 11, TEAD-YAP block -5, FBW7 act 1, GPR151 activ 9.2*, GPR151 conf act 1 and GPR119 ag 0.
For CN(C)c1ccc(/C=C/CN2CCCCCC2)cc1 the results were MITF primary 30, TEAD-YAP block 5, FBW7 act 0, GPR151 activ 4.9*, GPR151 conf act -1 and GPR119 ag -1.
Screening COc1cc([C@@H]2c3cc4c(cc3[C@@H](O[C@@H]3O[C@@H]5CO[C@@H](C)O[C@H]5[C@H](O)[C@H]3O)[C@H]3COC(=O)[C@H]23)OCO4)cc(OC)c1O returned MITF primary 0, TEAD-YAP block -35, FBW7 act 0 and GPR151 activ 1.
`CC1CCCN(Cc2nc3c(c(=O)n(C)c(=O)n3C)n2Cc2ccc(Cl)cc2)C1` (stereo not drawn) gave MITF primary -4, TEAD-YAP block -1, FBW7 act 0 and GPR151 activ -1.
`O=C(c1ccco1)N1CCN(C(=S)NCC2CCCO2)CC1` (stereo not drawn) gave MITF primary -10, TEAD-YAP block 9, FBW7 act 0, GPR151 activ 6.4*, GPR151 conf act 0 and GPR119 ag -2.
For Cc1csc(Nc2ccccc2)[n+]1CC(O)c1ccc([N+](=O)[O-])cc1 (stereo not drawn) the results were MITF primary 6, TEAD-YAP block -3, FBW7 act 0, GPR151 activ 6.3*, GPR151 conf act -1 and GPR119 ag -10.
COc1cc(/C=C2\N=C(c3cc(OC)c(OC)c(OC)c3)OC2=O)cc(Br)c1OC(C)=O was read as MITF primary 11, TEAD-YAP block 7, FBW7 act 0, GPR151 activ 5.5*, GPR151 conf act 0 and GPR119 ag 12.
Screening CC(C)CCNC(=O)c1cn(C)c(=O)c2c1c1ccccc1n2C returned MITF primary 7, TEAD-YAP block 0, FBW7 act 0 and GPR151 activ 0.
`COc1ccc(N2CCN(CC(O)COc3ccccc3C(C)=O)CC2)cc1` (stereo not drawn) gave MITF primary 15, TEAD-YAP block 9, FBW7 act 0, GPR151 activ 5.9*, GPR151 conf act 0 and GPR119 ag 8.
Nc1ccc(C(=O)Nc2nc3ccc(C(=O)N4CCOCC4)cc3s2)cc1 was read as MITF primary -2, TEAD-YAP block 8, FBW7 act 0 and GPR151 activ -1.
Screening O=C(CCN1CCOCC1)Nc1ccc(F)c(F)c1 returned MITF primary 16, TEAD-YAP block -1, FBW7 act 0 and GPR151 activ 0.
Screening COc1ccc(S(=O)(=O)N2CCN(CC(=O)c3ccc(OC)c(OC)c3)CC2)cc1 returned MITF primary 1, TEAD-YAP block -3, FBW7 act 0 and GPR151 activ 1.
For COc1cc(/C=N/n2c(C(F)(F)F)n[nH]c2=S)cc(Br)c1O the results were MITF primary -2, TEAD-YAP block 2, FBW7 act 0 and GPR151 activ 1.
CCN(C(=O)CN1C(=O)NC2(CCC(C)CC2)C1=O)c1cccc2ccccc12 (stereo not drawn) was read as MITF primary -2, TEAD-YAP block -6, FBW7 act 0 and GPR151 activ 1.
For CC1CN(c2nc3c(c(=O)[nH]2)CCN(Cc2c(O)ccc4ccccc24)C3)CC(C)O1 (stereo not drawn) the results were MITF primary 9, TEAD-YAP block 4, FBW7 act 0, GPR151 activ 5.2*, GPR151 conf act 1 and GPR119 ag 1.
For CSc1ccccc1NC/C=C/c1ccc([N+](=O)[O-])o1 the results were MITF primary 8, TEAD-YAP block 7, FBW7 act 0 and GPR151 activ 2.
Screening Cn1c(-c2ccc(Br)cc2)cnc1NCc1cccnc1 returned MITF primary 26, TEAD-YAP block 2, FBW7 act 1 and GPR151 activ 0.
Cn1nccc1Nc1nc(C(=O)NCc2cccc(C(F)(F)F)c2)cs1 was read as MITF primary 20, TEAD-YAP block -9, FBW7 act 0, GPR151 activ 8.7*, GPR151 conf act 0 and GPR119 ag -2.
c1ccc(CCN2CCN(c3ccccc3)CC2)cc1 was read as MITF primary 21, TEAD-YAP block -4, FBW7 act 0, GPR151 activ 6.9*, GPR151 conf act 1 and GPR119 ag 4.

Source: PubChem
